Several values for one entry are separate records, joined by “and”; a condition that tells them apart may be missing. Identical values can stand only once. Results filed as inconclusive are left out. Some structures have more than one record in an assay (separate samples or runs), and their calls can disagree. Activity calls are given as the source filed them. The calls were made as follows: active = hit-call score of the fitted dose curve at least 0.9, where 1 is the maximum; inconclusive = response in the unintended direction; inactive = score below 0.9.
These compounds were tested against Estrogen receptor (Homo sapiens) (UniProt P03372) (assay: ATG_hERa_XSP2: Attagene TRANS-FACTORIAL Multi-Species (XSP2) HepG2 Assay for human Estrogen Receptor (ERa) (AID 2283827)).
Sequence of Estrogen receptor (Homo sapiens) (P03372 whole entry, looked up): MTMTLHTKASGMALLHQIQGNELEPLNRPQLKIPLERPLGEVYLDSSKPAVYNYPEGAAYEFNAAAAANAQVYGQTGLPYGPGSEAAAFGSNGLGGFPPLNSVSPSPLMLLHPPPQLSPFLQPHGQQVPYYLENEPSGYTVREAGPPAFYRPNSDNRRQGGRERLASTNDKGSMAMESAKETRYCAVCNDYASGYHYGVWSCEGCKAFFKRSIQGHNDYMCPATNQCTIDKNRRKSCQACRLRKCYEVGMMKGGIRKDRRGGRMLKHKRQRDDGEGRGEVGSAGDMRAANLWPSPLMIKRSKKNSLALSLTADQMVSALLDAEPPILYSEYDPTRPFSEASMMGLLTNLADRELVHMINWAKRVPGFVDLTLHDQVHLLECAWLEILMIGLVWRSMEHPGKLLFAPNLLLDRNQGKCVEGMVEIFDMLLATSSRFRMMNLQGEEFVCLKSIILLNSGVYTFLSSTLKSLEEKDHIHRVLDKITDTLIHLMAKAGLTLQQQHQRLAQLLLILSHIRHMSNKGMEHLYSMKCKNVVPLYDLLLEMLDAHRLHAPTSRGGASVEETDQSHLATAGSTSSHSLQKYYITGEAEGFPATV
Protocol: ATG_XSP2_multi-species_TRANS is a cell-based, multiplexed assay created by modifying the existing Attagene TRANS-FACTORIAL system to include a panel of nuclear receptors from some or all the following species: human (Homo sapiens), mouse (Mus musculus), frog (Xenopus laevis), zebrafish (Danio rerio), chicken (Gallus gallus), and turtle (Chrysemys picta). The ECOTOX-FACTORIAL format uses HepG2, a human liver cell line, with measurements taken at 24 hours after chemical dosing in a 24-well plate. Xsp2 included 3 nM 6-alpha-fluorotestosterone and 1.5 nM norgestrel to stimulate the androgen receptor.ATG_hERa_XSP2 is one of 29 assay components measured or calculated from the ATG_XSP2_multi-species_TRANS assay. It is designed to make measurements of mRNA induction, a form of inducible reporter, as detected with fluorescence intensity signals by Reverse transcription polymerase chain reaction (RT-PCR) and Capillary electrophoresis technology.The assay endpoint ATG_hERa_XSP2 was analyzed in the positive analysis fitting direction relative to DMSO as the negative control and baseline of activity. Using a type of inducible reporter, measures of mRNA for gain-of-signal activity can be used to understand the reporter gene at the transcription factor-level as they relate to the gene ER. Furthermore, this assay endpoint can be referred to as a primary readout, because this assay has produced multiple assay endpoints where this one serves a reporter gene function. To generalize the intended target to other relatable targets, this assay endpoint is annotated to the nuclear receptor intended target family, where the subfamily is steroidal.
Human liver HepG2 cells are transiently transfected with multiple reporter transcription units (MRTUs) in 6-well plates using FuGene 6 reagent (Roche; 3 ml FuGene/1 mg DNA). The MRTU constructs are regulated by a cis-regulating element (promoter). […] A major difference between the CIS and TRANS system is that in CIS activities of endogenous TFs are measured, whereas the TRANS assay evaluates changes in activities of exogenous, chimeric NR-Gal4 proteins. […] At the end of 24 hour incubation, total RNA was isolated using TriZol reagent (Invitrogen). The isolated RNA is then reverse-transcribed using oligo(dT) primer and Mo-MLV reverse transcriptase (Invitrogen) with DNAse I (Ambion) treatment for 30 min. The one-tenth of the produced cDNA was amplified by PCR using Taq DNA polymerase (Invitrogen) and two reporter sequence-specific primers. The PCR products were fluorescently labeled by primer extension with 6-arboxyfluorescein (6-FAM) 5'-labeled reporter sequence-specific primer (2 min at 95 C, 20 s at 68 C and 10 min at 72 C) and these products were digested with 5U of HpaI (New England Biolabs) for 2h at 37 C. The fragments were purified using Qiaquick PCR columns (Qiagen), analyzed on an ABI 3130xL genetic analyzer (Applied Biosystems) with peak positions identified by using a set of X-rhodamine (ROX)-labeled MapMarker1000 molecular weight standards (BioVentures). The raw capillary electrophoresis data was processed using Attagraph software (Attagene).
For `CC(=O)C=C(C)C`, the outcome was “inactive”. For `Clc1ccc(C2(Cn3cncn3)CC(Br)CO2)c(Cl)c1` (stereo not given), the AC50 was 4.43 µM (active) and 6.56 µM (active). With `O=S(=O)(c1ccc(Cl)cc1)c1ccc(Cl)cc1` the AC50 was 4.86 µM (active) and 27.8 µM (active). `CC1(C)CCC(Cc2ccc(Cl)cc2)C1(O)Cn1cncn1` (stereo not given) was tested, and the outcome was “inactive”. For `CC(C)C1CCC(Cc2ccc(Cl)cc2)C1(O)Cn1cncn1` (stereo not given), the AC50 was 7.95 µM (active) and the outcome was “inactive”. With `Oc1c(I)cc(I)cc1I` the AC50 was 3.11 µM (active). In the case of `CC(C)(C)c1cc(O)ccc1O`, the AC50 is reported as 33.1 µM (active). `COP(=O)(OC)O/C(=C\Cl)c1cc(Cl)c(Cl)cc1Cl` was tested, and the AC50 was 9.68 µM (active). With `C[C@H]1CCCC(=O)CCC/C=C/c2cc(O)cc(O)c2C(=O)O1` the AC50 was 3.41 nM (active) and 1.59 nM (active).

Reference: PubChem BioAssay (EPA / NIEHS)
